An excerpt weighted towards active compounds, which were near 1.2% of everything screened.
VLA-4 inh: inhibition in a human VLA-4 binding assay; 330,000 tested, 0.2% active; inhibition, % (about 7 µM as worked out from the volumes in the protocol); VLA-4 expressing cells, ligand binding flow cytometry; P13612; in the data active = inhibition above about 50%
Yeast superoxide: lowers age-related superoxide in aged yeast cells; S. cerevisiae aged cells, superoxide DHE fluorescence; hits give low values; superoxide response (% of plate mean), % at 10 µM; 330,000 tested, 0.18% active; AID 2690;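 active = superoxide response under a set limit, about three screen SD below normal, cut at about 65% in these data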;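 also: yeast aged for seven days with compound at 30 °C before DHE staining; 100% = average MFI of all compound-treated wells on the plate with controls excluded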
SKN-1 inh: inhibitors of C. elegans SKN-1 | 360,000 tested, 0.49% active | AID 624304 | C. elegans VP596 Pgst-4::GFP/RFP ratio, acrylamide-induced, 24 h | inhibition, % at 21.8 µM;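 active = interference check ratio from 0.5 to 1.5 plus GFP to RFP signal ratio inhibition reaching or exceeding a fixed threshold, cut at about 30% in these data, passing the limit was not always enough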
Platelet DG rel: platelet dense granule release activity. 300,000 tested, 0.22% active. inhibition, %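 (compounds screened at 7.5 µM in platelet-rich plasma)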. human platelet-rich plasma, SFLLRN dense granule ATP release, luminescence. AID 1663;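 active = mean replicate score, as percent of positive control, at or above 50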
ABCB6 inh 2: blocks the human ABCB6 transporter; K562-ABCB6 porphyrin accumulation, flow cytometry, 1 h; hits give low values; fluorescence ratio to DMSO, % at 10 µM; 360,000 tested, 0.19% active;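 active = fluorescence ratio to DMSO below 75%, the collection mean minus 3 SD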;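 also: signal is porphyrin accumulated inside mitochondria; 100% equals median channel fluorescence of DMSO control wells; lower ratio means ABCB6 inhibition with less porphyrin fluorescence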
VLA-4 mod pick: confirmation of allosteric modulators of human VLA-4 integrin; shares compounds with VLA-4 inh; U937 cells, HUTS-21 LIBS mAb binding, flow cytometry; LDV ligand present at threefold Kd; inhibition, % at 6.7 µM; 1,300 tested, 2% active; AID 2813; in the data active = inhibition above about 40%;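 also: 0% = ligand without compound and 100% = no ligand background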
* hit, by the source's call; / = not tested or not shown.

SMILES	VLA-4 inh	Yeast superoxide	SKN-1 inh	Platelet DG rel	ABCB6 inh 2	VLA-4 mod pick
CCCc1nc2cc(CC(=O)OC)ccc2o1	71.7*	80.1	-6.1	-15.3	101.0	2.4
COc1ccc(Nc2c(C3CC3)nc3nc(C)cc(C)n23)cc1	/	/	1.7	/	104.0	/
O=S(=O)(Nc1ncccn1)c1ccccc1	15.3	110.4	1.5	-13.2	96.0	3.1
CN(Cc1ccc2c(c1)CCCN2C)C(=O)[C@H]1O[C@@H](n2cnc3c(N)ncnc32)[C@H](O)[C@@H]1O	/	/	6.3	/	98.0	/
COc1cccc(-c2sc3ccc(OC)cc3c2-c2cnc(N3CCOCC3)nc2)c1	/	/	15.0	/	99.0	/
CCN(CC)c1ccc2cc(C(=O)c3cccs3)c(=O)oc2c1	/	/	5.1	/	321.0	/
CC(C)C[C@@H](COCc1cccc(Cl)c1)N1CCN(C(=O)c2ccc(C(F)(F)F)cc2)CCC1=O	/	/	-0.7	/	94.0	/
CCCC[C@@H]1C=C(C(=O)O)[C@H](c2ccc(Br)cc2)N1S(=O)(=O)c1ccc(C)cc1	-13.7	116.5	1.6	/	96.0	-1.4
Cc1cccc(C)c1-n1nnnc1C1c2ccccc2C(=O)N1C1CC1 (stereo unspecified)	/	/	12.7	/	96.0	/
CCC(C)NC(=O)[C@@H]1CCCN1C(=O)C1CCN(S(=O)(=O)c2ccc(C)cc2)CC1 (stereo partly specified)	53.0*	105.6	-5.0	6.4	105.0	-2.1
CC(C)(C)c1ccc(C(=O)O/N=C(\N)c2ccccn2)cc1	-6.1	105.9	10.0	28.9	92.0	/
COc1ccc(Cc2c(-c3ccccc3)nc3c4ccccc4ccn23)c(C)c1	/	/	12.4	/	98.0	/
O=C1CC(c2ccccc2)C(C(=O)Nc2ccccc2F)N1 (stereo unspecified)	-13.8	109.2	7.9	7.3	99.0	/
CCCn1c(COc2ccccc2)nc2ccccc21	13.8	95.6	-11.4	3.4	97.0	/
Cc1ccc(C(=O)c2cc([N+](=O)[O-])ccc2N2CCOCC2)cc1	/	/	9.8	0.1	93.0	/
COCCNC(=O)C1(C)CCCN(CCS(=O)(=O)c2ccc(C)cc2)C1 (stereo unspecified)	/	/	10.1	/	92.0	/
CC(=O)c1ccc(NC(=O)CN2CCN(c3ncccn3)CC2)cc1	-2.3	99.3	-9.6	-10.0	94.0	/
Cc1ccccc1NC(=O)Cc1nc(COC(=O)c2cccc([N+](=O)[O-])c2)cs1	-8.2	94.0	-11.6	17.6	101.0	/
CCOC(=O)Cn1cnc2c(nnn2-c2cccc(OC)c2)c1=O	42.3	122.3	-16.4	-11.7	101.0	-27.3
N#Cc1c2c(c(-n3cnc4ccccc43)n3c1nc1ccccc13)CCC2	93.7*	100.7	0.0	-4.5	92.0	-0.1
COc1cc2[nH]c(=S)nc(NCC3CCCO3)c2cc1OC (stereo unspecified)	13.9	88.5	7.0	-0.4	93.0	/
CC(=O)c1ccccc1NS(=O)(=O)c1ccc2c(c1)CC(=O)N2	7.0	100.3	-15.1	/	92.0	1.8
CN(C)c1ccc(C(=O)OCC(=O)Nc2ccc(S(N)(=O)=O)cc2)cc1	0.7	101.7	17.5	-5.5	94.0	2.4
COC(=O)[C@]1(Cc2ccccc2)N[C@H](CN(C)C(=O)Nc2ccc(F)cc2)[C@@H]2C(=O)N(Cc3ccccc3)C(=O)[C@@H]21	0.9	87.0	-2.5	/	93.0	2.0
O=[N+]([O-])c1ccc(-n2ccnc2)cc1	20.7	110.8	13.8	-6.5	86.0	/
COc1cc(SC)ccc1C(=O)Nc1ncc(Cl)cc1Cl	54.8*	106.3	9.2	-15.9	99.0	7.0
O=S(=O)(Nc1ccc(S(=O)(=O)Nc2ncccn2)cc1)c1ccccc1	-0.8	96.5	-15.8	3.1	101.0	/
CN(C)c1ccc(-c2cc(NC=O)c3ncc(-c4ccc(F)c(Cl)c4)n3c2)cc1	/	/	22.6	/	115.0	/
CCOCCC(=O)Nc1ccc2c(c1)c(=O)n(C)n2CC=C(C)C	/	/	0.8	/	91.0	/
